proKLK7 act = proKLK7 zymogen activators, primary screen, biochemical, fluorescence intensity | Kallikrein-7 (Homo sapiens), P49862 | purified proKLK7, EDANS-DABCYL substrate fluorescence; 100% is mature enzyme control, 0% vehicle | activation, % at 7 µM | actives 0.9% (n = 370,000);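 active means activation above the mean of all tested compounds plus 3 SD, computed per campaign excluding outliers beyond control limits, cut at about 13% in these data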
Target sequence (P49862 whole entry, looked up): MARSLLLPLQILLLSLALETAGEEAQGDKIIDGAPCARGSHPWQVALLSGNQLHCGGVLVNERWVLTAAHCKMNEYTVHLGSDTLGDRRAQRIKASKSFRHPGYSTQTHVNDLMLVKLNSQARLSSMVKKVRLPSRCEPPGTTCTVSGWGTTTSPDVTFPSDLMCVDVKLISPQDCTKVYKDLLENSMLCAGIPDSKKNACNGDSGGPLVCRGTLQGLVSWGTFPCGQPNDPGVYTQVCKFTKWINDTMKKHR
PG9 Ab binder = binders of HIV-1 gp120 antibody PG9, primary screen, biochemical, TR-FRET. inhibition, % at 6.7 µM. actives 0.43% (n = 360,000). HIV-1 gp120 / PG9 antibody interaction. TR-FRET gp120-PG9 antibody binding. AID 624416, 2012; in the data active means inhibition above about 8.5%
JMJD2C inh = inhibitors of GASC-1 histone demethylase, primary screen, biochemical, fluorescence, DELFIA europium | Lysine-specific demethylase 4C (Homo sapiens), Q9H3R0 | GST-JMJD2C(1-420) H3K9me3 demethylation | inhibition, % at 2.35 µM | actives 0.069% (n = 330,000) | AID 2099, 2009;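 active means more than half of a compound's replicate wells show inhibition beyond 50%, single wells judged on their own value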;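 further: signal counts dimethyl H3K9 product captured on neutravidin plate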
Target sequence (Q9H3R0 1-420 limits assumed): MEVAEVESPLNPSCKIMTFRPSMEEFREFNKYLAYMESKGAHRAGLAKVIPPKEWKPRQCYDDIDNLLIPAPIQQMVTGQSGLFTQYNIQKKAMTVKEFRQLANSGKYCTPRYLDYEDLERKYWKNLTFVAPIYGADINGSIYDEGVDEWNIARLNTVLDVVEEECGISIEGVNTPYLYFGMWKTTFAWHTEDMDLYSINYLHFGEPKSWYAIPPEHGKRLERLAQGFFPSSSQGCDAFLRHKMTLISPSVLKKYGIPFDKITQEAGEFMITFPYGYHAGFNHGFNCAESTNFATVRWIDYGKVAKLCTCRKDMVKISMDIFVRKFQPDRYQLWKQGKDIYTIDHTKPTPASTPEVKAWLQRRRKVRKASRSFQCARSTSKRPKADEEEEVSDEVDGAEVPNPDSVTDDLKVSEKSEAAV
PP5 primary = PP5 phosphatase inhibitors, primary screen, biochemical, fluorescence | AID 1987, 2009 | purified PP5c, OMFP substrate fluorescence | inhibition, % at 6.7 µM | Serine/threonine-protein phosphatase 5 (Homo sapiens), P53041 | actives 0.18% (n = 320,000);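 active means inhibition above the campaign's mean inhibition across all tested compounds plus 3 SD, cut at about 9.5% in these data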
PP1 inh = PP1-alpha phosphatase inhibitors, primary screen, counter-screen for PP5 inhibitor project, biochemical, fluorescence, OMFP substrate, single point; AID 2235, 2010; Serine/threonine-protein phosphatase PP1-alpha catalytic subunit (Homo sapiens), P62136; actives 0.9% (n = 320,000); purified PP1alpha; inhibition, % at 6.7 µM;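 active means inhibition above the mean inhibition of all tested compounds plus 3 SD, computed separately for each screening campaign, cut at about 15% in these data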
Rev-erbA mod = modulators of Rev-erb alpha DNA binding, primary screen, biochemical, FITC-DNA, fluorescence polarization, uHTS. AID 1259318, 2017. Rev-erbα–FITC-DNA binding, 90 min. Nuclear receptor subfamily 1 group D member 1 (Homo sapiens), P20393. activity, % at 10 µM. actives 0.79% (n = 370,000);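 active means activity above about 14%, limit read from the data; passing the limit was not always enough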
Large screens that a line does not name were inactive. The list is not random: actives were taken first. Their share in the collection is about 2.8%.

O=C(N/N=C/c1ccc(Cl)cc1)c1cc(-c2cccnc2)nc2ccccc12	PP1 inh 17
CCOC(=O)C1=C(C(=O)OCC)C2N(Cc3ccc(Br)cc3)c3ccccc3[C@@]23C[C@@H](C(=O)OC)N(S(=O)(=O)c2cccs2)C3=N1 (stereo partly drawn)	none (no result: JMJD2C inh, PP5 primary, PP1 inh)
O=C(CSc1nnc(-c2ccccn2)n1-c1ccccc1)Nc1cccc2ccccc12	none (no result: PG9 Ab binder, JMJD2C inh, PP5 primary, PP1 inh)
Nc1nc(-c2ccco2)c(-c2ccco2)s1	none
COc1ccc(C(=O)N/N=C/c2sc3ccccc3c2O)cc1	none (no result: proKLK7 act, PG9 Ab binder, Rev-erbA mod)
S=C(NCc1cccc(Cl)c1)OC1CCC12CCC(c1ccccc1)CC2 (stereo not drawn)	none (no result: PG9 Ab binder, JMJD2C inh, PP5 primary, PP1 inh)
COc1ccc(OC)c(Nc2ncnc3ccccc23)c1	none
Cc1ccc(S(=O)(=O)N2CCCCC2CCNC(=O)C(=O)NCC2CCCO2)cc1 (stereo not drawn)	PP1 inh 17
Cc1noc(C)c1NC(=O)N(C)C[C@H]1Oc2ccc(NC(=O)Cn3cnnn3)cc2C(=O)N([C@H](C)CO)C[C@@H]1C	JMJD2C inh 66 (no result: PP5 primary, PP1 inh)
COc1cccc2c1cc1c(=O)n(CC(=O)NCCCc3ccccc3)nc(C)n12	none (no result: proKLK7 act, PG9 Ab binder, Rev-erbA mod)
N#Cc1cc2cc3c(cc2nc1N1CCCCC1)OCCO3	none
Cc1cccc2c(N=NC(=O)c3ccc(NS(=O)(=O)c4cccs4)cc3)c(O)[nH]c12	PP1 inh 16 (no result: JMJD2C inh)
Cc1cc(N/N=C/c2cccc(Cl)c2)nc(NCc2ccccc2)n1	PP1 inh 15
COc1cc2c(cc1NC(=O)c1cc(-c3ccncc3)nc3ccccc13)oc1ccccc12	PP1 inh 15
Cc1onc(C(=O)N2CCN(C(c3ccccc3)c3ccccc3)CC2)c1Br	none (no result: proKLK7 act, PG9 Ab binder, JMJD2C inh, PP5 primary, PP1 inh)
CCCC[C@H]1C2CC(OC(=O)NCc3ccc(Cl)cc3)C(C2)[C@H]2CCCCN21 (stereo partly drawn)	none (no result: PG9 Ab binder, JMJD2C inh, PP5 primary, PP1 inh)
O=C1c2ccc([N+](=O)[O-])cc2C(=O)N1Cc1cccnc1	JMJD2C inh 52
CC(=O)OCCCN1CCC2(CCCCC2)C1=O	none (no result: PG9 Ab binder, JMJD2C inh, PP5 primary, PP1 inh)
O=c1c2c(nc3c(-c4cccc5ccccc45)c[nH]n13)CCC2	PP1 inh 17
CCOC(=O)c1c(-c2ccc(F)cc2)csc1NC(=O)C1CC=CCC1C(=O)O (stereo not drawn)	none
O=C(CNc1ccc2c(c1)OCO2)N/N=C\c1cn(Cc2ccccc2)c2ccccc12	PP1 inh 17
COc1ccc(CN(C(=O)Cc2c[nH]c3ccccc23)C(C(=O)NC2CCCCC2)c2ccc(C)o2)cc1 (stereo not drawn)	PP1 inh 17
Clc1cccc(Cc2c(-c3cccc(Br)c3)nc3ccc(Br)cn23)c1	none (no result: JMJD2C inh, PP5 primary, PP1 inh)
CC(=O)NCCc1ccc(S(=O)(=O)NCc2ccc3c(c2)OCO3)cc1	none
O=C(c1ccccc1)n1ccc2ccc(-c3ccc4ccn(Cc5ccccc5)c4c3)cc21	none (no result: PG9 Ab binder, JMJD2C inh, PP5 primary, PP1 inh)
Cc1ccc(S(=O)(=O)n2ccc(-c3c(-c4ccc(F)cc4)noc3C)n2)cc1	none (no result: PG9 Ab binder, JMJD2C inh, PP5 primary, PP1 inh)
Cc1ccc(NC(=S)NNc2ccc([N+](=O)[O-])cc2S(=O)(=O)Nc2ccccc2C(=O)O)cc1C	PP1 inh 17
COc1ccc(/C=C/C(=O)NC(=S)Nc2ccccc2)cc1OC	none
O=[N+]([O-])c1cc2c(ccc3occc32)o1	none (no result: JMJD2C inh, PP5 primary, PP1 inh)
COc1ccc(CCNC(=O)C2CCC(CNS(=O)(=O)c3ccccc3)CC2)cc1OC (stereo not drawn)	none (no result: proKLK7 act, PG9 Ab binder, Rev-erbA mod)
C[C@H](CO)N1C[C@H](C)[C@@H](CN(C)Cc2ccc3c(c2)OCO3)Oc2ccc(NC(=O)Cn3cnnn3)cc2C1=O	JMJD2C inh 61 (no result: PP5 primary, PP1 inh)
O=C1c2c(O)ccc(O)c2C(=O)c2c(NCCNCCO)ccc(NCCNCCO)c21	PP1 inh 21 (no result: JMJD2C inh)
COC(=O)[C@]12C[C@H](CC(=O)N3CCOCC3)C(=O)N(Cc3ccco3)C1=C[C@H](C1CCCC1)O[C@@H]2C	none (no result: PG9 Ab binder, JMJD2C inh, PP5 primary, PP1 inh)
COc1ccc(OC)c(CN2C(=O)CSCC2(C)c2nnnn2C2CCCC2)c1 (stereo not drawn)	none (no result: PG9 Ab binder, JMJD2C inh, PP5 primary, PP1 inh)
C#CCNC(=O)C[C@H]1C[C@@]2(C(=O)OC)C(=C[C@H](COCc3ccccc3)O[C@@H]2C)N(Cc2ccc3c(c2)OCO3)C1=O	none (no result: JMJD2C inh, PP5 primary, PP1 inh)
Cc1nn(C)cc1CN(C)C(=O)c1cc2nc(-c3ccco3)cc(C(F)(F)F)n2n1	proKLK7 act 16
CCCOc1ccc(/C=N/NC(=S)Nc2ccccc2[N+](=O)[O-])c(O)c1	PP1 inh 15
O=C(O)c1ccccc1-c1ccccc1C(=O)Nc1ccc2c(c1)[nH]c(=O)c1ccccc12	PP1 inh 15
COC(=O)c1c(-c2ccco2)csc1NC(=O)C1CC=CCC1C(=O)O (stereo not drawn)	PG9 Ab binder 9.7
Cc1ccc(-c2csc(NC(=O)CSc3nnc4c(n3)[nH]c3ccccc34)n2)cc1	PP1 inh 17
CC1C(=O)N(Cc2ccc(F)cc2)c2ccccc2N1C(=O)c1c(F)cccc1F (stereo not drawn)	none
C=CCc1c(C)nc(-c2ccccc2)nc1N/N=C/c1ccncc1	none
CCOc1ccc(-n2c(SCC(=O)Nc3ccc(CC)cc3)nc3n[nH]c(C)c3c2=N)cc1	PP1 inh 16
Fc1ccc(-c2ccnc3nc(N4CCOCC4)nn23)cc1	proKLK7 act 22
CCCCCCCCN1C(=O)[C@@H](CC(=O)NCCC(C)C)C[C@@]2(C(=O)OC)C1=C[C@H](C(C)(C)C)O[C@@H]2C	none (no result: JMJD2C inh, PP5 primary, PP1 inh)
COc1ccc(-c2nc3ccc(C)cn3c2NCc2ccccc2)cc1SC1CCCCC1	PP1 inh 17 (no result: proKLK7 act, PG9 Ab binder, Rev-erbA mod)
COc1cc2nc(NC(=O)c3ccccc3)sc(=O)c2cc1OC	PG9 Ab binder 25 (no result: PP5 primary, PP1 inh)
Cc1ccc2c(c1)C1C=CCC1C(C(=O)O)N2 (stereo not drawn)	PP1 inh 20 (no result: proKLK7 act, PG9 Ab binder, Rev-erbA mod)
Cc1ccc(C2CC(c3ccccc3)=NN2c2ccc(S(N)(=O)=O)cc2)cc1 (stereo not drawn)	none (no result: JMJD2C inh, PP5 primary, PP1 inh)
CC(=O)N(CC(=O)O)c1ccccc1	none

Screens deposited in PubChem by several laboratories.
